Data: PubChem BioAssay (NCATS)
Several values for one entry are separate records, joined by “and”; a condition that tells them apart may be missing. Equal entries are not always repeated. Results filed as inconclusive are left out. Entries that show only a call come without a potency. Activity calls are given as the source filed them. Unless noted, the call rests on the fitted dose curve. *1 amine or outer side, *2 acyl side, *3 side chain or, on linkers, in order; H or OH if unused. Where a SMILES comes first, the peptide text is derived from it. Bridges are numbered along the chain shown (N, C = ends). Roman numbers before positions name the chains, in order. [ ]: non-standard residue; d: D form. ξ: configuration not given here. Actinocin(9to1) = Cc1c2oc3c(C)ccc(C(=O)[*:1])c3nc-2c(C(=O)[*:2])c(N)c1=O; ξNMeV = CNC(C(=O)O)C(C)C; ξV = CC(C)C(N)C(=O)O; Sar = CNCC(=O)O

Legend:
[1] = qHTS Assay for Identification of Small Molecule Agonists for NFkB Signaling Pathway. (AID 624478; active means well fitted curve in the direction sought with a large enough effect; an effect the other way counts as inactive or inconclusive;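 further: compounds tested together with TNF alpha at its EC50 of 10 pM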)
Outline: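 Assay medium contained 0.5% FBS and 10 mM HEPES pH 7.3. Compounds were added together with TNF alpha (10 pM final), incubated 5 h at 37 C, and the beta-lactamase signal was measured fluorometrically.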

[2] = qHTS Assay for Identification of Small Molecule Antagonists for NFkB Signaling Pathway. (AID 624479);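 further: pathway stimulated with TNF alpha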; further: potency means the concentration at half of the fitted maximal effect
[3] = Cell Proliferation Assay against the TMD8 Cell Line (AID 651645; active means well fitted curve in the direction sought with a large enough effect; an effect the other way counts as inactive or inconclusive;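 further: cells exposed to compound for 48 h before reading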); settings: TMD8 DLBCL cell line proliferation/viability; at 46.1 µM (top of the series) unless noted
Outline: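 TMD8 cells, 500/well in RPMI with 5% FBS, dosed immediately and grown 48 h at 37 C, 5% CO2. CellTiter-Glo luminescence normalised to DMSO 100% and 9.2 uM bortezomib (final) 0%.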

[4] = Cell Proliferation Assay against the TMD8 Cell Line (Caspase readout at 8 hrs) (AID 651713; active means well fitted curve in the direction sought with a large enough effect; an effect the other way counts as inactive or inconclusive; further: potency means the concentration at half of the fitted maximal effect)
Outline: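 Luminescent caspase 3/7 assay; TMD8 cells, 8 h treatment at 37C, 5% CO2. Normalisation: DMSO 0%, 9.2 uM bortezomib 100%.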

[5] = qHTS assay for small molecule activators of the p53 signaling pathway (AID 651743; active means well fitted activation curve with a large enough effect in the signal ratio, not every such curve was filed as active; the % refers to the signal ratio; further: potency means the concentration at half of the fitted maximal effect); settings: HCT-116 p53RE-bla, beta-lactamase FRET ratio, 16 h; activation: stronger effect = higher value
Outline: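 A beta-lactamase reporter under p53 response element control, stably carried by HCT-116 cells, reported pathway activation. Test compounds were applied for 16 hours at 37 C, and fluorescence was measured 2 hours after adding the B/G FRET substrate.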

[6] = qHTS assay for small molecule activators of the nuclear factor-kappa B (NF-kB) signaling pathway (AID 651749; active means well fitted activation curve with a large enough effect in the signal ratio; the % refers to the signal ratio); settings: NF-kB-bla ME-180 cells, beta-lactamase FRET ratio, 16 h; stronger effect = higher value
Outline: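 FRET-based beta-lactamase detection in ME-180 cells reports NF-kB response-element-driven transcription following overnight (16 hr) compound treatment.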

[7] = qHTS assay for small molecule disruptors of the mitochondrial membrane potential - 1 hr assay (AID 651754); further: nearly all actives have a fitted effect of over 35% in size
Outline: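 In this qHTS format, a 1 hr compound treatment of HepG2 cells precedes Mito-MPS staining, and membrane potential is judged from aggregate (red) against monomer (green) fluorescence intensity.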

[8] = qHTS assay for small molecule disruptors of the mitochondrial membrane potential - 5 hr assay (AID 651755); further: nearly all actives have a fitted effect of over 40% in size
Outline: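 Membrane-potential dye readout: red aggregate (540 ex/590 em) versus green monomer (490 ex/535 em) fluorescence after 30 min dye loading, following 5 hr compound exposure at 37C of overnight-plated HepG2 cells.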

[9] = Cell Proliferation Assay against the TMD8 Cell Line (Caspase readout at 16 hrs) (AID 651712; active means well fitted curve in the direction sought with a large enough effect; an effect the other way counts as inactive or inconclusive; further: potency means the concentration at half of the fitted maximal effect)
Outline: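 Caspase-Glo luminescence measured apoptosis after a 16 h, 37 C compound exposure of TMD8 cells (500 cells/well, 5% FBS RPMI). DMSO set 0% and bortezomib at 9.2 uM final set 100% activity.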

[10] = qHTS assay for small molecule agonists of the antioxidant response element (ARE) signaling pathway (AID 651741; active means well fitted activation curve with a large enough effect in the signal ratio; the % refers to the signal ratio; further: potency means the concentration at half of the fitted maximal effect)
Outline: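 Agonist activity is measured as ARE-driven beta-lactamase expression in a stable HepG2 reporter line, using 16 h compound treatment at 37 C and a FRET substrate fluorescence readout after 2 h.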

Compound: CCOc1cc2ncc(C#N)c(Nc3ccc(OCc4ccccn4)c(Cl)c3)c2cc1NC(=O)/C=C/CN(C)C
- outcome [1]: inactive
- Potency [2]: 7.49 µM (active)
- viability (% of control) [3]: -0.655%
- Potency [4]: 23.5 µM (active)

Compound: CC[C@@H](C(=O)O)C1CC[C@H](C)C([C@@H](C)[C@H](O)[C@H](C)C(=O)[C@H](CC)C2O[C@]3(C=C[C@@H](O)[C@]4(CC[C@@](C)(C5CC[C@](O)(CC)[C@H](C)O5)O4)O3)[C@H](C)C[C@@H]2C)O1 (some centres not stated)
- outcome [1]: inactive
- viability (% of control) [3]: 2.54%

Compound: C[C@H]1C[C@H]2[C@@H]3CCC4=CC(=O)C=C[C@]4(C)[C@@]3(F)[C@@H](O)C[C@]2(C)[C@@]1(O)C(=O)CO
- activation [5]: -9.59% (inactive)
- activation [6]: -3.68% (inactive)

Compound: Cc1c2oc3c(C)ccc(C(=O)N[C@@H]4C(=O)NC(C(C)C)C(=O)N5CCC[C@H]5C(=O)N(C)CC(=O)N(C)C(C(C)C)C(=O)O[C@@H]4C)c3nc-2c(C(=O)N[C@@H]2C(=O)NC(C(C)C)C(=O)N3CCC[C@H]3C(=O)N(C)CC(=O)N(C)C(C(C)C)C(=O)O[C@@H]2C)c(N)c1=O (some centres not stated) (I: T[ξV]P[Sar][ξNMeV] / II: T[ξV]P[Sar][ξNMeV]; ester I:1-I:C, II:1-II:C; linker I:N-II:N via Actinocin(9to1))
- outcome [1]: inactive
- Potency [2]: 0.0119 µM (active)
- viability (% of control) [3]: 3.49%

Compound: O=CCCCC=O
- Potency [5]: 35.5 µM (active)
- activation [6]: 3.18% (inactive)
- outcome [7]: inactive
- outcome [8]: inactive

Compound: Cc1nnc(C(C)C)n1C1CC2CCC(C1)N2CC[C@H](NC(=O)C1CCC(F)(F)CC1)c1ccccc1 (some centres not stated)
- outcome [1]: inactive
- Potency [2]: inactive
- viability (% of control) [3]: 86.2%
- Potency [9]: inactive
- Potency [4]: inactive

Compound: Nc1ccn([C@H]2CS[C@@H](CO)O2)c(=O)n1
- Potency [10]: inactive
- activation [5]: -1.09% (inactive)
- activation [6]: -1.13% (inactive)
- outcome [7]: inactive
- outcome [8]: inactive

Compound: CC1=C2[C@@H]([C@H](C)CC[C@H]2/C=C(\C)C(=O)O)[C@H](O)C1
- Potency [10]: inactive
- activation [5]: -3.64% (inactive)
- activation [6]: -0.741% (inactive)
- outcome [7]: inactive
- outcome [8]: inactive

Compound: CCCCCCCC/C=C\CCCCCCCC(=O)O
- Potency [10]: inactive
- activation [5]: 0.394% (inactive) and 0.396% (inactive)
- outcome [7]: inactive
- outcome [8]: inactive

Compound: CCOc1ccc2c(c1)C(C)=CC(C)(C)N2
- Potency [10]: 27.3 µM (active)
- activation [5]: 3.65% (inactive)
- outcome [7]: inactive
- outcome [8]: inactive

Compound: COC(=O)C1=C(C)NC(C)=C(C(=O)OCCCN2CCC(c3ccccc3)(c3ccccc3)CC2)[C@H]1c1cccc([N+](=O)[O-])c1
- outcome [1]: inactive
- Potency [2]: 23.7 µM (active)
- viability (% of control) [3]: 2.99%

Compound: CC1=C(/C=C/C(C)=C/C=C/C(C)=C/CO)C(C)(C)CCC1
- Potency [10]: 68.6 µM (active) and 42.2 µM (active)
- activation [5]: -4.27% (inactive) and -5.83% (inactive)
- activation [6]: -0.416% (inactive) and -2.98% (inactive)
- outcome [7]: inactive

Compound: CN(NC(=O)CC(=O)NN(C)C(=S)c1ccccc1)C(=S)c1ccccc1
- outcome [1]: inactive
- Potency [2]: inactive
- viability (% of control) [3]: 81.1%
- Potency [9]: inactive
- Potency [4]: inactive

Compound: CCC1(Cc2ccc(N)cc2)CCC(=O)NC1=O (configuration not stated)
- Potency [2]: inactive
- viability (% of control) [3]: 97.8% [at 92.2 µM]
- Potency [9]: inactive
- Potency [4]: inactive

Compound: CCC1(O)CC2CN(CCc3c([nH]c4ccccc34)[C@@](C(=O)OC)(c3cc4c(cc3OC)N(C=O)[C@H]3[C@](O)(C(=O)OC)[C@H](OC(C)=O)[C@]5(CC)C=CCN6CC[C@]43[C@@H]65)C2)C1 (some centres not stated)
- outcome [1]: inactive
- Potency [2]: inactive
- viability (% of control) [3]: -0.162%
- Potency [4]: 1.32 µM (active)

Compound: O=C(O)CCC(=O)C(=O)O
- activation [5]: -2.86% (inactive)
- activation [6]: 0.211% (inactive)

Compound: CC(O)CO (configuration not stated)
- Potency [10]: inactive
- activation [5]: 0.0778% (inactive) and -3.92% (inactive)
- activation [6]: 3.41% (inactive) and -1.36% (inactive)
- outcome [7]: inactive
- outcome [8]: inactive

Compound: CCOC(C)=O
- activation [5]: -1.83% (inactive)
- activation [6]: -0.483% (inactive)
- outcome [7]: inactive
- outcome [8]: inactive

Compound: O=c1cc(C2=CC=CC3Sc4ccccc4SC23)oc(N2CCOCC2)c1 (configuration not stated)
- outcome [1]: inactive
- viability (% of control) [3]: 10.5%
- Potency [9]: 8.33 µM (active)
- Potency [4]: 7.43 µM (active)

Compound: O=S(=O)(O)O
- Potency [10]: inactive
- outcome [7]: inactive
- outcome [8]: inactive

Compound: NC(=O)Nc1cc(-c2ccc(CN3CCOCC3)c(F)c2)sc1C(=O)N[C@H]1CCCNC1
- outcome [1]: inactive
- Potency [2]: 4.73 µM (active)
- viability (% of control) [3]: 1.45%
- Potency [9]: 0.0469 µM (active)

Compound: CCCCC/C=C\C/C=C\CCCCCCCC(=O)O
- Potency [10]: inactive
- activation [5]: 1.23% (inactive) and -4.95% (inactive)
- outcome [7]: inactive
- outcome [8]: inactive

Compound: CNC1CCN(C(Cc2cccc(-c3ccncc3)c2)C(=O)c2sc3c(F)ccc(F)c3c2Cl)CC1 (configuration not stated)
- outcome [1]: inactive
- Potency [2]: inactive
- viability (% of control) [3]: 0.928%
